The whole screen tested about 350,000 compounds, of which about 31,000 (8.9%) were called active. Entries that show only a call come without a potency. Roughly 15% stayed inconclusive and do not appear here. This is one part of a sample in which actives are shown more often than they occur. Calls come from the whole dose curve; as a rule, active = well fitted inhibition curve with a large enough effect; inconclusive = small, poorly fitted or top-dose-only effect; inactive = no such curve, though single readings can be large or run the other way.
target: Histone-lysine N-methyltransferase EHMT2 (Homo sapiens) (UniProt Q96KQ7); test: qHTS Assay for Inhibitors of Histone Lysine Methyltransferase G9a; conditions: G9a H3K9 monomethylation, AlphaScreen, 2 h; series mostly up to 59 µM; note: nearly all actives have a fitted effect of over 75% in size
Sequence (Q96KQ7 913-1193 limits assumed): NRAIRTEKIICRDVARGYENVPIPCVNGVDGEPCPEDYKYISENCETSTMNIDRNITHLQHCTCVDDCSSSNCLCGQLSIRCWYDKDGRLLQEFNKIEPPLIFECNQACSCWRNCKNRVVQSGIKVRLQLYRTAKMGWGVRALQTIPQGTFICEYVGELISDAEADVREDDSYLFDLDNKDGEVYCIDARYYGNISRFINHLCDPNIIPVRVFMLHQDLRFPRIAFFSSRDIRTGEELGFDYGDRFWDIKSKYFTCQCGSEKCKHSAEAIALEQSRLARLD
How it was run: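 Quantitative HTS format: methyltransferase activity on a biotin-tagged H3K9 peptide is measured by AlphaScreen, using a rabbit anti-monomethyl-H3K9 antibody with streptavidin donor and anti-IgG acceptor beads. Final levels are 20 nM enzyme, 500 nM peptide, 20 uM SAM; 2 h RT.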
Potency is the fitted concentration of half-maximal effect.

| Structure (SMILES) | Potency | activity, negative = inhibition |
| --- | --- | --- |
| CC1=C(C(=O)Nc2ccccc2Cl)C(c2cccs2)n2ncnc2N1 (stereo unspecified) | inactive |  |
| COc1cc(NC(=O)NCC2CCN(Cc3ccc(C)cc3)CC2)cc(OC)c1OC | inactive |  |
| Cc1cc(C)c2sc(NC(=O)c3ccc(S(=O)(=O)N4CCCC4)cc3)nc2c1 | inactive |  |
| COC(=O)c1cc2occc2n1Cc1nc(-c2ccc(C)cc2)oc1C | inactive |  |
| COc1ccccc1CN1CCC(CNC(=O)c2cnn(-c3ccccc3Cl)c2C2CCN(C(=O)OC(C)(C)C)CC2)CC1 | inactive |  |
| CCN(CC)c1ccc(NS(=O)(=O)c2cc(-c3cc(C)no3)ccc2C)c(C)c1 | 3.16 µM (active) |  |
| Cc1cc(N=Nc2ccc3ccccc3c2)ccc1O | 35.5 µM (active) |  |
| COc1ccc(CNC(=O)C(=O)N2CCC3(CC2)OCCN3S(=O)(=O)c2ccc(C)cc2)cc1 | inactive |  |
| CCN(CCCNC(=O)c1cc2c(=O)n(CC)c3ccccc3c2s1)Cc1ccccc1 | inactive |  |
| Cc1ccc(C)c(N2CCN(C(=O)Cn3nc(C)c4sc5ccccc5c4c3=O)CC2)c1 | 12.6 µM (active) |  |
| CCOC(=O)CNc1nc(Cl)nc(Nc2ccccc2)n1 | inactive |  |
| COc1ccc2c(c1)cc1n2CCN=C1NN | 39.8 µM (active) |  |
| Cc1cc(C)nc(N/N=C/c2ccc([N+](=O)[O-])o2)n1 |  | -49.2% [at 102 µM] (inactive) |
| Cc1c(C(=O)NNC(=O)c2ccncc2)oc2ccccc12 |  | 1.49% [at 12.7 µM] (inactive) |
| NC(=O)C1CCN(C(=O)c2cccc(NC(=O)c3nsc4ccccc34)c2)CC1 | inactive |  |
| C=CCNc1nnc(SCC(=O)N2CCCCC2)c2ccccc12 | 50.1 µM (active) |  |
| O=[N+]([O-])c1cccc(/C([O-])=C(/C(=S)Nc2ccccc2F)[n+]2ccccc2)c1 | 28.2 µM (active) |  |
| Cc1ccc2cc(C#N)c(SCC(=O)NCC3CCCO3)nc2c1C (stereo unspecified) | inactive |  |
| Cc1cc(C(C)(C)C)cc(C)c1N | inactive |  |
| COc1ccc(N(C)C(=O)C2CCN(S(=O)(=O)c3cc(Br)cc4c3N(C(C)=O)CC4)CC2)cc1 | inactive |  |
| O=C(/C=C/c1ccccc1)c1ccccc1O | 44.7 µM (active) |  |
| OC(COc1ccc(Br)cc1)CN1CCCC1 (stereo unspecified) |  | 2.27% [at 102 µM] (inactive) |
| Cc1cccc(Cc2c(C)nc3nc(SCc4ccccc4Cl)nn3c2C)c1 | inactive |  |
| CCn1nnnc1SCC(=O)Nc1ccc(N(C)C)cc1 | 28.2 µM (active) |  |

| Structure (SMILES) | Potency | activity, negative = inhibition |
| --- | --- | --- |
| CCCCC12CN3CC(C)(CN(C1)C3c1ccc(O)c(OC)c1)C2=O (stereo unspecified) | inactive |  |
| CC(C)C(=O)Nc1oc(-c2ccccc2)cc1C#N | inactive |  |
| O=C1COc2ccc(S(=O)(=O)NCCc3ccc(Cl)cc3)cc2N1 |  | -10.7% [at 102 µM] (inactive) |
| Cc1ccc(CNS(=O)(=O)c2ccc(-c3cc(C(F)(F)F)on3)s2)cc1 | inactive |  |
| CCN(CC)CCN1C(=O)C2C(C(=O)Nc3ccc(Br)cc3)C3C=CC2(O3)C1C(=O)NC1CCCCC1 (stereo unspecified) | 50.1 µM (active) |  |
| Cc1ccc(C(=O)N2c3ncnn3C3(CCCCC3)[C@@H]3CCCC[C@@H]32)cc1 | inactive |  |
| CCOc1cccc2cc(C(=O)OCC(=O)Nc3c(C)cccc3CC)c(=O)oc12 | 44.7 µM (active) |  |
| Cc1ccccc1OCC(=O)Nc1c(C(=O)Nc2ccccc2F)oc2ccccc12 | inactive |  |
| CCOC(=O)c1cc2c(=O)n3ccccc3nc2n(CC2CCCO2)c1=NC(=O)c1ccc(C(C)(C)C)cc1 (stereo unspecified) | inactive |  |
| O=C(NC1CCCC1)C(=O)c1c[nH]c2ccccc12 | inactive |  |
| Cc1nn(-c2nc(-c3ccccc3)cc(C(F)(F)F)n2)c(C)c1Cl | inactive |  |
| CC1CCCC(C)N1C(=O)CSc1nnnn1C1CCCC1 (stereo unspecified) | inactive |  |
| CCOc1ccc(CCNC(=O)c2c(C)oc3ncn(C)c(=O)c23)cc1 | inactive |  |
| COC(=O)c1nn(-c2cccc(Cl)c2)ccc1=O | inactive |  |
| Cc1ccccc1OCCC(=O)OCC(=O)NCCc1ccc(S(N)(=O)=O)cc1 |  | -2.83% [at 12.7 µM] (inactive) |
| Cc1ccc(NC(=O)CSc2nc3c([nH]c4ccccc43)c(=O)n2-c2ccccc2)cc1Cl | inactive |  |
| CC(=O)c1cccc(NC(=S)N2CCCC2)c1 |  | 9.21% [at 102 µM] (inactive) |
| O=C1/C(=C\c2ccsc2)NC(=S)N1c1ccccc1 | 50.1 µM (active) |  |
| Cc1ccccc1C(OCC(O)CN1CCCCC1CCO)c1ccccc1 (stereo unspecified) | inactive |  |
| Cc1cc(C)cc(NC(=O)CCS(=O)(=O)c2cc3c4c(c2)CCN4C(=O)CC3)c1 | inactive |  |
| CCOc1ccccc1NC(=O)Cn1c(=O)n(-c2cccc(C)c2)c(=O)c2c1c1cc(OC)ccc1n2C | inactive |  |
| COC(=O)c1ccc(CSc2nncn2N)cc1 | inactive |  |
| O=C(NCC1CCCO1)c1cc2c(s1)CCCC2 (stereo unspecified) |  | 29.8% [at 12.7 µM] (inactive) |
| COc1ccc(NC(=O)CSc2nnc(-c3ccccc3F)n2C2CC2)cc1S(N)(=O)=O | 44.7 µM (active) |  |

| Structure (SMILES) | Potency | activity, negative = inhibition |
| --- | --- | --- |
| CC(=O)c1ccc(NC(=O)Nc2ccc([N+](=O)[O-])cc2C)cc1 | inactive |  |
| COc1ccc(S(=O)(=O)N2CCCCC2)cc1NC(=O)C1CC(=O)N(c2ccc3c(c2)OCCO3)C1 (stereo unspecified) | inactive |  |
| O=C(Nc1ccc(C2CC2(Cl)Cl)cc1)c1cccc([N+](=O)[O-])c1 (stereo unspecified) | inactive |  |
| C[n+]1cc(-c2ccccc2)oc1-c1ccccc1 | 50.1 µM (active) |  |
| CCOC(=O)c1sc(NC(=O)CSc2ncccn2)c(C#N)c1C |  | -13.3% [at 12.7 µM] (inactive) |
| COc1cccc(CNC(=O)C2CC(=O)N(C3CCCCCCC3)C2)c1 (stereo unspecified) | inactive |  |
| O=C(N/N=C\C1CC=CCC1)c1ccc(Br)o1 (stereo unspecified) |  | 11.4% [at 102 µM] (inactive) |
| C=CCNC(=S)N/N=C/c1ccc(OCc2ccccc2)cc1 | inactive |  |
| COc1ccc(SCc2cc(=O)c3ccc(C)c(C)c3[nH]2)cc1 | inactive |  |
| O=C(O)c1ccc(Cn2c(SCc3ccc(F)cc3)nc3ccncc32)cc1 | inactive |  |
| COc1ccc2oc(C(=O)N(CC(C)C)C3CCS(=O)(=O)C3)c(C)c2c1 (stereo unspecified) |  | 7.64% [at 0.501 µM] (inactive) |
| O=S(=O)(NCc1ccccc1Br)c1ccccc1Br |  | 7.86% [at 2.33 µM] (inactive) |
| O=C(/C=C/c1ccccc1)c1ccoc1 |  | 10.3% [at 12.7 µM] (inactive) |
| O=C(Nc1ccc(S(=O)(=O)N2CCCCC2)cc1)c1cnccn1 | inactive |  |
| CCCCn1c(SCC(=O)NCCc2ccc(OC)c(OC)c2)nc2c1c(=O)n(C)c(=O)n2C | inactive |  |
| CC(Oc1ccc(F)cc1)C(=O)Nc1cc(S(=O)(=O)N2CCOCC2)ccc1N1CCN(C)CC1 (stereo unspecified) | 11.2 µM (active) |  |
| COc1ccc(-c2cc(C3CCN(c4ncccc4[N+](=O)[O-])CC3)[nH]n2)cc1 | 50.1 µM (active) |  |
| O=C(/C=C/c1c(Cl)cccc1Cl)NCc1ccccc1 | inactive |  |
| CCn1c(C(C)NC(=O)c2ccc(C)cc2)n[nH]c1=S (stereo unspecified) | 39.8 µM (active) |  |
| COc1ccccc1CCNC(=O)C(=O)NCCC1CCCCN1S(=O)(=O)c1cccs1 (stereo unspecified) |  | -9.04% [at 102 µM] (inactive) |
| COc1cccc(NC(=O)CN(C)C(=O)CSCc2nc3scc(-c4cccs4)c3c(=O)[nH]2)c1 | inactive |  |
| CCOc1cc(N2CCOCC2)c(OCC)cc1NC(=O)COC(=O)[C@H](Cc1c[nH]c2ccccc12)NC(C)=O | inactive |  |
| COc1ccc(-c2nc(CN3CCN(c4ncccn4)CC3)c(C)o2)cc1C |  | 12.2% [at 102 µM] (inactive) |
| CCOc1ccc(OCC)c(NC(=O)C(NS(=O)(=O)c2ccc3c(c2)oc(=O)n3C)C(C)C)c1 (stereo unspecified) | 56.2 µM (active) |  |

| Structure (SMILES) | Potency | activity, negative = inhibition |
| --- | --- | --- |
| CSc1nccc(NC(=O)c2ccc(C(C)(C)C)cc2)n1 |  | 15.8% [at 0.501 µM] (inactive) |
| CC(C)CN(C(=O)CSc1ncnc2sccc12)C1CCS(=O)(=O)C1 (stereo unspecified) |  | 0.939% [at 12.7 µM] (inactive) |
| Cc1cc(Cl)ccc1NC(=O)Cc1ccc(NC(=O)N2CCCCc3ccccc32)cc1 | inactive |  |
| C=CCn1c(COc2ccccc2C)nnc1SCC(=O)O | inactive |  |
| O=C(CC(c1cccs1)N1Cc2ccccc2C1=O)Nc1ccc(F)c(F)c1 (stereo unspecified) | inactive |  |
| O=C(CN(C(=O)CNC(=O)c1cccs1)c1cccc(F)c1)NC1CCCCC1 | inactive |  |
| Cc1ccc2[nH]c3c(=O)n(CC(=O)NC(C)C)ncc3c2c1 | inactive |  |
| CC(=O)c1ccc(NC(c2ccc(F)cc2)c2nnc(-c3ccccc3)o2)cc1 (stereo unspecified) | inactive |  |
| CC1CCN(C(=O)CCNC(=O)c2ccccc2)CC1 |  | 8.2% [at 102 µM] (inactive) |
| S=C(NCc1ccco1)Nc1ccc2c(c1)OCCO2 | 44.7 µM (active) |  |
| Cc1cc(=O)[nH]c(SCc2cc(Cl)ccc2OC(F)F)n1 | inactive |  |
| CCN(CC(=O)NCc1cccs1)C(=O)/C=C/c1ccc(C)cc1 |  | 9.99% [at 12.7 µM] (inactive) |
| CCN(CC)CCNC(=O)c1cc2c(=O)oc3ccc(C)cc3c2s1 | inactive |  |
| COc1ccccc1C(=O)Nc1c(C(=O)N(C)Cc2ccccc2)sc2nc(C)c(Cl)c(C)c12 | inactive |  |
| CCOC(=O)Cc1ccc(NC(=O)Nc2c[nH]c(=O)[nH]c2=O)cc1 | inactive |  |
| COc1ccc(C(CCN(Cc2ccc(OC)c(OC)c2)C(=O)CCl)c2ccccc2)cc1 (stereo unspecified) | 50.1 µM (active) |  |
| CCN(CCO)C(=S)Nc1cc(C(=O)OC)ccc1C(=O)OC | inactive |  |
| COCCNC(=O)CCCN1C(=O)c2ccccc2Sc2ncccc21 | inactive |  |
| COc1ccc(-c2nnc(SCC(=O)c3cccs3)o2)c(OC)c1 |  | -1.85% [at 102 µM] (inactive) |
| COc1cccc(-c2nc(CS(=O)(=O)CC(=O)NCCc3ccc(OC)c(OC)c3)c(C)o2)c1 | inactive |  |
| O=C(CN1CCSCC1)N/N=C/c1ccc(Cl)cc1 | 11.2 µM (active) |  |
| CCOC(=O)c1[nH]c2ccc(OC)cc2c1NC(=O)N1CCOCC1 | 50.1 µM (active) |  |
| CC(=O)c1sc(N/N=C\c2ccc(C)cc2)nc1C | inactive |  |
| CCOc1ccc(CNCCSc2nnnn2C)cc1 | inactive |  |
